BAZ2B inh = qHTS Assay for Inhibitors of BAZ2B; Bromodomain adjacent to zinc finger domain protein 2B (Homo sapiens), Q9UIF8; Potency, µM (top dose mostly 114 µM), without a hit: at the top dose activity change, negative = inhibition, hits mostly inhibitors; hit rate 4.4% among 360,000; AlphaScreen BAZ2B-H3K14Ac peptide displacement; further: potency means the concentration at half of the fitted maximal effect; on the % scale 0 is the no-effect control and ±100 the full control effect; nearly all actives have a fitted effect of over 60% in size
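BAZ2B 50 nM plus b-H3(5-23)K14Ac 50 nM, PBS pH 7.4/0.01% Tween-20, 30 min RT; compound added (max 110 uM), 30 min RT; streptavidin donor/Ni-chelate acceptor beads 10 ug/mL final, 20 min dark; AlphaScreen read.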
G9a inh = qHTS Assay for Inhibitors of Histone Lysine Methyltransferase G9a; Histone-lysine N-methyltransferase EHMT2 (Homo sapiens), Q96KQ7; G9a H3K9 monomethylation, AlphaScreen, 2 h; Potency, µM (titrated, usually from 102 µM), for inactives: at the highest dose activity, negative = inhibition, most hits filed as inhibitors; hit rate 8.8% among 350,000; further: potency means the concentration at half of the fitted maximal effect; on the % scale 0 is the no-effect control and ±100 the full control effect; nearly all actives have a fitted effect of over 75% in size
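Step 1: enzyme (final 20 nM) with compound, 15 min RT. Step 2: substrate peptide 500 nM and SAM 20 uM, 2 h RT. Step 3: anti-H3K9me1 antibody and AlphaScreen beads, 10 min, then plate read.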
JMJD2A Tudor inh = qHTS Assay for Inhibitors of JMJD2A-Tudor Domain; Lysine-specific demethylase 4A (Homo sapiens), O75164; AlphaScreen JMJD2A-Tudor / H3K4me3 peptide binding; Potency, µM (series often up to 114 µM), for inactives: top-dose activity change, negative = inhibition, most hits filed as inhibitors; hit rate 4.4% among 390,000; AID 504339, 2011; further: potency means the concentration at half of the fitted maximal effect; on the % scale 0 is the no-effect control and ±100 the full control effect; nearly all actives have a fitted effect of over 50% in size
HP1b binding inh = HTS for Inhibitors of HP1-beta Chromodomain Interactions with Methylated Histone Tails; Chromobox protein homolog 1 (Homo sapiens), P83916; AlphaScreen HP1-beta / biotin-H3K9me3 peptide binding; Potency, µM (series often up to 114 µM), without a hit: top-dose activity change, negative = inhibition, usual class: inhibitors; hit rate 0.56% among 390,000; AID 540317, 2011; further: potency means the concentration at half of the fitted maximal effect; nearly all actives have a fitted effect of over 70% in size
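Compound inhibition of the preformed complex between 50 nM HP1-beta and 50 nM biotinylated H3K9me3 peptide was read by AlphaScreen. Buffer was PBS pH 7.4 with 0.01% Tween-20. Incubations ran 30 min at room temperature, with 10 ug/mL donor/acceptor beads.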
Six1-Eya2 blk = qHTS Assay for Inhibitors of the Six1/Eya2 Interaction | Homeobox protein SIX1 (Homo sapiens) + Protein phosphatase EYA2 (Homo sapiens), … | AlphaScreen GST-Six1/His-Eya2 binding, biochemical; hits give low values | activity change, % (no concentration beside the values) | hit rate 0.56% among 360,000; in the data active means activity change below about -65%; inconclusive means mostly about -30% to -63%; further: on the % scale 0 is the no-effect control and ±100 the full control effect
Target sequence (O00167 whole entry, looked up): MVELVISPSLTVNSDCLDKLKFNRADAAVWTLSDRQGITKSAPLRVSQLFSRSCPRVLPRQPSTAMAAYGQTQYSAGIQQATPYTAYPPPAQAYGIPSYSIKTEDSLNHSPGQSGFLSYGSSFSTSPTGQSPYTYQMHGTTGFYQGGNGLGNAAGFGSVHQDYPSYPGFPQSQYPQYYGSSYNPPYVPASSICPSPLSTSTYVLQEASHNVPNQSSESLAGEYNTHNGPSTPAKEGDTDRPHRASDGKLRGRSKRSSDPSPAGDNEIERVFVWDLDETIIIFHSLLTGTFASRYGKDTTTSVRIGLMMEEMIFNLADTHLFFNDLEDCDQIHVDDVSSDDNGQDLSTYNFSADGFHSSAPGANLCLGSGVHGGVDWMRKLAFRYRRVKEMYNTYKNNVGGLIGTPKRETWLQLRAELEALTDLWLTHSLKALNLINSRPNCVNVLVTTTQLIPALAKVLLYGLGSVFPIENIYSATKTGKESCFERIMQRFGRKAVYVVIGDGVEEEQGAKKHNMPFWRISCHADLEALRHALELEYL
Target sequence (Q15475 whole entry, looked up): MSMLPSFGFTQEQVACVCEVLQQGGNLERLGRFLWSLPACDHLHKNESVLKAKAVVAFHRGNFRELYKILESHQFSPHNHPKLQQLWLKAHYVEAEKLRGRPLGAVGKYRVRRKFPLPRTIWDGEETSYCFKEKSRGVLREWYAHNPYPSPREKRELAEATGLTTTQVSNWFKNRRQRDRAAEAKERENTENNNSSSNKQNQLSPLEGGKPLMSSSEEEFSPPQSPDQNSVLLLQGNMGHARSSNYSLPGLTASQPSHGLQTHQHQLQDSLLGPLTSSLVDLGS
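GST-Six1 + His-Eya2 (5X stock: 250/500 nM); Tris pH 8.0, 300 mM NaCl, 0.05% BSA, 0.02% Tween 20; GSH donor/Ni acceptor beads; 1 h 37 °C dark; AlphaScreen readout.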
CtBP-E1A blk = qHTS Assay for Inhibitors of the CtBP/E1A Interaction; AlphaScreen GST-E1A/His-CtBP binding, 1536-well; hits give low values; AID 651724, 2012; activity change, % (test concentration not listed); hit rate 0.49% among 340,000; in the data active means activity change below about -65%; inconclusive means mostly about -30% to -63%; further: on the % scale 0 is the no-effect control and ±100 the full control effect
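Protein mix (5X: 125 nM each GST-E1A, His-CtBP) was incubated with pinned compound 2 h at 37 deg C in dark, in 50 mM Tris pH 8.0 buffer with 300 mM NaCl. Glutathione donor and nickel acceptor beads followed; AlphaScreen signal read after 1 h.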
The depositor's hits bear a star; ? = inconclusive; . = no result given; ! = a repeat was not active; [ ] = another dose, or the depositor's remark. Only some compounds are listed: those with a hit (about 10% of all), similar ones and a draw of the others. Unless noted, the call rests on the fitted dose curve; in most records, active means well fitted inhibition curve with a large enough effect; inconclusive means small, poorly fitted or top-dose-only effect; inactive means no such curve, though single readings can be large or run the other way.

SMILES | BAZ2B inh | G9a inh | JMJD2A Tudor inh | HP1b binding inh | Six1-Eya2 blk | CtBP-E1A blk
COc1ccccc1C(=O)Nc1ccc(OCc2cc(=O)n3ccsc3n2)cc1 | -3% | 6%[59 µM] | -15% | 20% | . | .
Brc1ccc2ncnc(Nc3ccc(N4CCOCC4)cc3)c2c1 | 45µM* | -44%[12.7 µM] | ? | -31% | -23 | ?
Cc1ccc(N2CC(C(=O)NCCS(=O)(=O)N3CCN(c4ccccc4F)CC3)CC2=O)cc1 (centres undefined) | -15% | -8%[59 µM] | 16µM*! | 1% | 1 | 2
CC(C)Cc1c2c([nH]c(=S)c1C#N)CCCC2 | -30% | 2.2µM* | 56µM* | -24% | 1 | -9
COc1cccc(NC(=O)CSC2=C(C#N)C(c3ccco3)C3=C(CCCC3=O)N2)c1 (centres undefined) | ? | ? | -30% | 4% | -17 | -5
CCOC(=O)c1c(C)[nH]c(N=Nc2ccccc2)c1C | 35µM* | 40µM* | 56µM* | 40µM* | ? | -29
O=C(NC1CCCC1)c1ccc2c(=O)n(Cc3ccccc3)c(SCc3ccccc3F)nc2c1 | 2% | 8%[59 µM] | -12% | 11%[57 µM] | . | .
COc1ccccc1NC(=O)CN1CCN(c2ccccn2)CC1 | 9% | 12%[59 µM] | -14% | 14% | 0 | 5
Cc1ccc(C(=O)CC(C(=O)O)P(=O)(c2ccccc2)c2ccccc2)cc1 (centres undefined) | -26% | 71µM* | -21% | 5% | 3 | -2
CCOC(=O)c1ccc2c(c1)[nH]c(=S)n2CC | 3% | ? | ? | 20% | -6 | .
O=[N+]([O-])c1cc(S(=O)(=O)Nc2ccccc2)ccc1N1CCN(c2ccc(O)cc2)CC1 | 28µM* | 5µM* | 13µM* | -83% | -16 | -3
Cc1cc(C)cc(Oc2ccc(N)cc2)c1 | ? | -51%[59 µM] | ? | -25% | -13 | -19
COc1ccc(NC(=O)CCCN2C(=O)COc3ccc(C)cc32)cc1OC | -13% | -9%[59 µM] | -24% | -6% | . | .
Cc1ccc(S(=O)(=O)N2CCCC(C(=O)NC3CCCC3)C2)cc1Cl (centres undefined) | -3% | 9% | -5% | 38% | 8 | 5
COC(=O)c1ccccc1C(=O)N1CCCC(CCC(=O)NCc2ccc(F)c(F)c2)C1 (centres undefined) | -26% | 5.6µM* | -4% | 49% | 6 | 12
COc1ccc(-n2nc3cc(C)c(NC(C)=O)cc3n2)cc1 | -15% | . | -12% | 4% | 5 | 1
O=[N+]([O-])c1ccc(S(=O)(=O)N2CCN(C3CCN(Cc4ccccc4)CC3)CC2)cc1 | 28µM* | 32µM* | 1.8µM* | 50µM* | -28 | -14
CCOC(=O)c1ccc(Nc2c(-c3cccc(O)c3)nc3nc[nH]n23)cc1 | -31% | ? | -34% | 13% | . | .
Cn1c(-[n+]2c(-c3ccccc3)cc(-c3ccccc3)cc2-c2ccccc2)nc2c([N+](=O)[O-])cccc21 | -29% | 10µM* | -29% | 10% | -1 | 0
CCOC(=O)Cc1c(C)nc2c(C#N)c[nH]n2c1=O | -6% | 79µM* | -24% | 31% | ? | ?
Cc1nn(CC(=O)NC2CC2)c(=O)c2cc3cc(F)ccc3n12 | 2% | 1%[59 µM] | -1% | 28% | . | .
CCCCn1c(-c2ccccc2)nnc1-c1ccccc1 | 2% | -33%[12.7 µM] | -1% | 28% | 2 | 5
CCn1c(SCC(=O)Nc2nccs2)nnc1C1CC1 | 5% | . | -15% | 29% | 3 | -13
C#CCOCCOCCOCCNc1nc(N2CCN(C(=O)Cn3cc(CCCCN)nn3)CC2)nc(N2CCN(C(=O)Cn3cc(CCCN=C(N)N)nn3)CC2)n1 | 8% | 4%[2.33 µM] | -16% | 29% | 2 | 6
CC(C)(C)c1ccc(C2C3=C(CCCC3=O)NC3=C2C(=O)c2ccccc23)cc1 (centres undefined) | ? | 40µM* | 25µM* | -27% | -22 | -18
SMILES | BAZ2B inh | G9a inh | JMJD2A Tudor inh | HP1b binding inh | Six1-Eya2 blk | CtBP-E1A blk
Cc1sc(NC(=S)NC(=O)CCc2ccccc2)c(C(N)=O)c1C | -8% | ? | -13% | -5% | 0 | -1
O=C1NCc2c1c1c3ccccc3[nH]c1c1[nH]c3ccccc3c21 | . | . | -18%[57.1 µM] | 1%[57 µM] | . | .
O=c1[nH]c(-[n+]2ccccc2)c(/C=N/NC([S-])=Nc2ccccc2)s1 | -38% | 22µM* | -28% | -6% | ? | -2
CCN(CC)CCOC(=O)CCc1cccc2ccccc12 | ? | 7.9µM* | 28µM* | -38% | 2 | -1
CC(C)COc1ccc(C(=O)Nc2ccc(S(=O)(=O)Nc3ncccn3)cc2)cc1 | 0% | -3%[59 µM] | -15% | 25% | . | .
Cc1ccc(NC(=O)CSc2nnc(C)c(=O)[nH]2)cc1 | -23% | 4%[59 µM] | -9% | 56% | . | .
Cn1c(=O)c2c(SCC(=O)N3CCc4ccccc43)nc(-c3cccc(F)c3)nc2n(C)c1=O | 2% | -3%[59 µM] | -15% | 43%[57 µM] | . | .
COc1ccc(N2CCCC2)c(NC(=O)COc2ccccc2)c1 | ? | 40µM* | ? | ? | -22 | -22
Cc1cccc(N2CCN(CC(=O)NCC3CCCCC3)CC2)c1C | 50µM* | 28µM* | 5µM* | ? | 3 | -9
CC1CCCCN1c1nnc(NC(=O)Nc2ccccc2F)s1 (centres undefined) | -3% | ? | -30% | 33% | . | .
COc1cccc(OC)c1C(=O)Nc1ccccc1N1CCCCC1 | -29% | 5% | ? | -12% | 1 | -5
COc1ccc(CN2CCc3cc(OC)c(OC)cc3C2)cc1O | ? | -138%[59 µM] | 45µM* | ? | 15 | -12
COc1cc2[nH]c(=S)nc(NC3CCCC3)c2cc1OC | -35% | 32µM* | . | . | . | .
CCN(C(=O)c1cn(C)c(=O)c2ccccc12)c1cccc(C)c1 | -8% | -17%[59 µM] | -14% | 34% | . | .
N#C/C(=C(/O)CCCl)c1ccccn1 | ? | 32µM* | ? | 31% | 0 | .
COc1ccc(-n2c(Cc3cccn3C)nnc2SCC(=O)Nc2ccc(Cl)cc2)cc1 | ? | ? | ? | -24% | -23 | -20
CC(C)S(=O)(=O)c1csc(C(=O)NN)c1Cl | -9% | 45µM* | -10% | 32% | 2 | -8
COc1ccc(OC)c(-c2csc(NC(=O)Cc3cc(OC)c(OC)c(OC)c3)n2)c1 | 1% | 19% | -16% | 12% | -7 | -5
O=C1/C(=C/c2ccco2)CCc2ccccc21 | 40µM* | 10µM* | -35% | ? | -1 | -5
Cc1c(NC(=O)c2ccccc2)cc(C(C)C)c(O)c1S(=O)(=O)c1ccc(Cl)cc1 | -5% | -1%[59 µM] | -2% | 36% | . | .
CCOC(=O)c1c(C)oc2c1c(C(c1ccncc1)N1CCOCC1)c(O)c1ccccc12 (centres undefined) | 14µM* | ? | ? | 71µM* | -24 | -15

Source: PubChem BioAssay (National Center for Advancing Translational Sciences (NCATS))
